From PubChem BioAssay AID881 (National Center for Advancing Translational Sciences (NCATS), 2007) come the findings set out here.

Screen size: about 110,000 compounds; about 610 (0.55%) were called active. Roughly 3% stayed inconclusive and do not appear here. The call rests on the fitted dose curve; in most records, active means well fitted inhibition curve with a large enough effect; inconclusive means small, poorly fitted or top-dose-only effect; inactive means no such curve, though single readings can be large or run the other way. The full list was thinned out, with actives kept by preference.
On the % scale 0 is the no-effect control and ±100 the full control effect; potency means the concentration at half of the fitted maximal effect.

Chain of Polyunsaturated fatty acid lipoxygenase ALOX15B (Homo sapiens) (O15296 whole entry, looked up): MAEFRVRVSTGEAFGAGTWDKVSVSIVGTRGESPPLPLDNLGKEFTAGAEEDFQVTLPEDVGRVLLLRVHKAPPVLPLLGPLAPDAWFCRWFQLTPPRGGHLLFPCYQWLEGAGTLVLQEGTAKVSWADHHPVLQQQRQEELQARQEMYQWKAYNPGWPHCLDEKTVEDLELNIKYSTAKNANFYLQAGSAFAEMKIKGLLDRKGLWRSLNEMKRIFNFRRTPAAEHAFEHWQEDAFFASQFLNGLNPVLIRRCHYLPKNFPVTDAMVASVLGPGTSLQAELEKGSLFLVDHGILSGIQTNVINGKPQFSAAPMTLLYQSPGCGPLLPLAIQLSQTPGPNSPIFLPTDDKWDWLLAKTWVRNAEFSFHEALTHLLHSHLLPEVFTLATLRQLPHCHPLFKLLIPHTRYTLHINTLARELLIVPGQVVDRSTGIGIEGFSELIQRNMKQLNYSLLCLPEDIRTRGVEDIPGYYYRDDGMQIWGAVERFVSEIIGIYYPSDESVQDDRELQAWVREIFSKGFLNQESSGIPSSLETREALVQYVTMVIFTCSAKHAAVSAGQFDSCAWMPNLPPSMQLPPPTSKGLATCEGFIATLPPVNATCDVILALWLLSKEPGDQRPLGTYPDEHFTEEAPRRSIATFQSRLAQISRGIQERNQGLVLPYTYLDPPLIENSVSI

In this test the target is Polyunsaturated fatty acid lipoxygenase ALOX15B (Homo sapiens) (UniProt O15296). Nature of the test: qHTS Assay for Inhibitors of 15-hLO-2 (15-human lipoxygenase 2). Further: nearly all actives have a fitted effect of over 60% in size. Conditions: purified 15hLO-2, xylenol orange hydroperoxide absorbance; series mostly up to 0.0915 µM; activity change, negative = inhibition: at the top concentration. The source says:
Assay Overview: NIH Molecular Libraries Screening Centers Network [MLSCN] NIH Chemical Genomics Center [NCGC] MLSCN Grant: MH081283-01A1 PI Name: Holman, T.R., University of California, Santa Cruz Human lipoxygenase 15hLO-2 is a member of the closely related lipoxygenase family of enzymes which catalyze the site-specific oxidation of arachidonic acid to various hormone precursor molecules and as such is a candidate for drug development in a variety of disease areas, such as cancer and inflammation. Inhibition of 15hLO-2 activity was screened by utilizing arachidonic acid as a substrate. The extent of hydroperoxide product formation was measured by a secondary chromogenic reaction in which xylenol orange (XO, Sigma-Aldrich, cat. number 39,818-7) reacts with the ferric ions produced from the reaction between the hydroperoxide and ferrous ions. The Fe(III)-XO complex is characterized with red-shifted absorbance at 560 nm. A purified preparation of human 15hLO-2 was supplied by Professor Ted Holman, University of California, Santa Cruz.
Assay Protocol: Buffer: 25 mM Hepes pH 7.5, 0.01% Triton X-100. Reagents/Controls: Buffer in columns 3 and 4 as negative control (no enzyme). Substrate solution: 45 uM arachidonic acid (Sigma-Aldrich, St. Louis, MO) final concentration dispensed throughout the plate. Enzyme: 50 nM 15hLO-2 final concentration in columns 1, 2, 5-48. Column 1 is neutral (100% activity). Column 2 contained pin-transferred titration of NDGA (nordihidroguaiaretic acid, Sigma-Aldrich, N 5023, top concentration 10 mM in DMSO, then 1:2 dilution in duplicate). (Dilution factor: 23 nL into 4 uL.) Chromogenic detection reagent (divalent iron/xylenol orange, Fe-XO): 200 uM xylenol orange plus 300 uM ferrous ammonium sulfate prepared freshly in 50 mM sulfuric acid. Assay Steps: Three uL of enzyme were dispensed to 1536-well Greiner black clear bottom plates. Compounds and controls (23 nL) were transferred via Kalypsys PinTool. The plates were incubated for 15 min at room temperature, and then 1 uL of substrate solution was added to start the reaction. After room temperature incubation for 90 minutes, 4 uL of Fe-XO solution was added to each well followed by a short spin (1000 rpm, 15 sec) and the plates were then incubated for 30 min. The absorbance at 405 and 573 nm were measured using ViewLux (Perkin-Elmer) High-throughput CCD imager and absorbance protocol settings. The 573-to-405 absorbance ratio was used to compute reaction progress.
Consider `CC(C)CC(C)Nc1ccc(Nc2ccccc2)cc1` (stereo not given), for which the Potency was 1.58 µM (active).

On to `CC(C)(O/N=C(\C(=O)N[C@@H]1C(=O)N2C(C(=O)[O-])=C(C[n+]3ccccc3)CS[C@@H]12)c1csc(N)n1)C(=O)O`, for which the “activity change, negative = inhibition” value was 36.8% [at 25.6 µM] (inactive).

Turning to `COC(=O)c1ccc2[se]c(CC3CCCCC3)c(I)c2c1`, the “activity change, negative = inhibition” value was -9.39% (inactive).

As to `Clc1ccc(C(c2ccc(Cl)cc2)n2cc[n+](C[C@@H](OCc3ccc(Cl)cc3Cl)c3ccc(Cl)cc3Cl)c2)cc1`, the Potency is 25.1 µM (active).

Turning to `CC(=O)NC(=O)NC(C)Cc1ccccc1` (stereo not given), the “activity change, negative = inhibition” value is 10.7% [at 57.1 µM] (inactive).

`COc1ccccc1-c1[se]c2ccccc2c1I`: the “activity change, negative = inhibition” value was 10.7% (inactive).

Turning to `CC(C)(O)c1[se]c2ccccc2c1I`, the “activity change, negative = inhibition” value is -11.7% (inactive).

As to `CCCCCCCCc1[se]c2ccccc2c1Br`, the “activity change, negative = inhibition” value was -2.05% (inactive).

With `CN(C)[C@@H]1C(=O)C(C(N)=O)=C(O)[C@@]2(O)C(=O)C3=C(O)c4c(O)cccc4[C@@](C)(O)C3CC12` (stereo not given in full), the “activity change, negative = inhibition” value was 7.13% (inactive).

With `N#CC(C#N)=Cc1cc(O)c(O)c([N+](=O)[O-])c1`, the “activity change, negative = inhibition” value was -26.2% (inactive).
